ATXN2 expr inh: inhibitors of ATXN2 expression | HEK-293 ATXN2-luciferase reporter, luminescence, 24 h | Potency, µM (series often up to 57 µM), for the others: at the top dose activity change, negative = inhibition, most hits filed as inhibitors | actives 0.72% (n = 360,000); further: on the % scale 0 is the no-effect control and ±100 the full control effect; nearly all actives have a fitted effect of over 55% in size
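ATXN2-luciferase reporter cells (luciferase flanked by upstream and downstream ATXN2 gene portions) were treated 24 h at 37 °C with compounds at up to 57 uM. SteadyGlo luminescence gave expression; GF-AFC fluorescence gave viability.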
HT1080 IDH1KD tx: toxicity to HT-1080 IDH1 knockdown cells (counter line); HT-1080 IDH1 knockdown viability, ATP luminescence, 48 h; Potency, µM (top dose mostly 46.1 µM), without a hit: at the highest dose activity, negative = toxicity, most hits filed as cytotoxic; actives 2% (n = 360,000); AID 686971;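 further: 0% = DMSO wells and -100% = cell-free medium wells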
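% activity derives from luminescence (CellTiter-Glo), normalised to DMSO and no-cell wells. HT-1080-IDH1KD cells, 750/well, had 48 h compound exposure at 37 °C.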
S2 tox: cell viability loss in ATXN counter-screen; Potency, µM (top dose mostly 56.7 µM), actives largely listed as cytotoxic; actives 0.49% (n = 400,000); AID 651635; S2 cells (HEK-293 line with an ATXN2-luciferase reporter) viability, CellTiter-Fluor protease fluorescence, 24 h; further: nearly all actives have a fitted effect of over 40% in size
TGFb inhibitor: TGF-b pathway inhibition | Potency, µM (series often up to 46.1 µM), inactives show top-dose activity, negative = inhibition, most hits filed as inhibitors | HepG2 CAGA-GFP TGF-b/SMAD3 reporter, GFP fluorescence, 18 h; TGF-beta stimulated, 500 pg/mL final | actives 1.2% (n = 410,000); further: on the % scale 0 is the no-effect control and ±100 the full control effect; nearly all actives have a fitted effect of over 65% in size
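Cell-based qHTS in HEPG2 carrying a CAGA-GFP Smad reporter; compounds added before 500 pg/mL final TGF-beta, 18 h incubation at 37 degrees C, GFP fluorescence quantified per cell by imaging cytometry.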
HepG2 tox-1: counter-screen for TGF-b inhibitors: cytotoxicity in HepG2 cells | HepG2 CAGA-GFP viability, ATP luminescence, 18 h | Potency, µM (titrated, usually from 46.1 µM), without a hit: top-dose activity change, negative = cytotoxicity, usual class: cytotoxic | actives 0.76% (n = 410,000)
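HepG2 CAGA-GFP cells (1000/well, DMEM with 1% FBS) received compound, then TGF-beta at 500 pg/mL final, and were incubated 18 hours at 37 degrees C. Viability was read by CellTiter-Glo luminescence. Media-only wells were set as complete cell-killing and DMSO as no toxicity.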
HT1080NT lethal: kills 2HG-producing HT-1080-NT fibrosarcoma cells | HT-1080-NT fibrosarcoma viability, CellTiter-Glo ATP luminescence, 48 h | actives 1.6% (n = 360,000) | Potency, µM (series often up to 46.1 µM), without a hit: at the highest dose activity, negative = less viability, most hits filed as cytotoxic;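 further: NT is the 2HG producing partner of a matched IDH1 knockdown line; 0% = DMSO-treated cells and -100% = media-only wells without cells; nearly all actives have a fitted effect of over 55% in size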
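Fibrosarcoma NT cells, 750 per well in 5% FBS RPMI, were exposed to compound for 48 hours. Viability: CellTiter-Glo luminescence.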
TGFb confirm: TGF-b pathway inhibition, cherry-pick retest. actives 63% (n = 1,600). shares compounds with TGFb inhibitor. HepG2 CAGA-GFP TGF-b reporter, GFP fluorescence, 18 h; cells stimulated with TGF-beta, 500 pg/mL. Potency, µM (doses to about 46.1 µM), inactives show at the highest dose activity, negative = inhibition, most hits filed as inhibitors; further: on the % scale 0 is the no-effect control and ±100 the full control effect; nearly all actives have a fitted effect of over 65% in size
HepG2 tox-2: HepG2 cytotoxicity, TGF-b inhibitor counterscreen | shares compounds with TGFb inhibitor | HepG2 CAGA-GFP viability, ATP luminescence, 18 h; cells stimulated with TGF-beta, 500 pg/mL | Potency, µM (series often up to 46.1 µM), for the others: at the highest dose activity, negative = cytotoxicity, usual class: inhibitors | actives 27% (n = 1,600); further: on the % scale 0 is the no-effect control and ±100 the full control effect; nearly all actives have a fitted effect of over 70% in size
TGFb CCL64 inh: blocks TGF-b signaling in CCL64 reporter cells; shares compounds with TGFb inhibitor; CCL64 CAGA-GFP reporter, TGF-b stimulated, GFP fluorescence, 18 h; Potency, µM (doses to about 46.1 µM), for the others: top-dose activity, negative = inhibition, hits mostly inhibitors; actives 41% (n = 1,600); AID 720536; further: nearly all actives have a fitted effect of over 65% in size
TGFb COP inh: blocks TGF-b signaling in HepG2 COP reporter; Potency, µM (highest dose often 46.1 µM), for the others: at the highest dose activity, negative = inhibition, most hits filed as inhibitors; AID 720537; shares compounds with TGFb inhibitor; HepG2 COP-GFP TGF-b reporter, GFP fluorescence, 18 h; cells stimulated by added recombinant TGF-beta; actives 3% (n = 1,600); further: nearly all actives have a fitted effect of over 70% in size
An asterisk follows results filed as active; i = inactive; ? = inconclusive; / = no result shown. Most compounds without a hit are left out; they make up all but 3.8% or so of the library. The call rests on the fitted dose curve; in most records, active means well fitted curve in the direction sought with a large enough effect; inconclusive means small, poorly fitted or top-dose-only effect, or another doubt; inactive means no such curve, though single readings can be large; an effect the other way counts as inactive or inconclusive. Potency means the concentration at half of the fitted maximal effect.

SMILES	ATXN2 expr inh	HT1080 IDH1KD tx	S2 tox	TGFb inhibitor	HepG2 tox-1	HT1080NT lethal	TGFb confirm	HepG2 tox-2	TGFb CCL64 inh	TGFb COP inh
NNC(=O)Nc1cccc(C(F)(F)F)c1	-5%	13%	i	14%	2%	8%	/	/	/	/
COc1ccc(CNC(=O)C[C@H]2C[C@H](C(=O)N(C(C)C)C(C)C)[C@@]3(C)c4[nH]c5ccc(Cl)cc5c4CCN3C2=O)cc1OC	?	-24%	?	14µM*	-12%	-19%	8.2µM*	?	?	62%
Oc1cccc(Nc2nc(-c3ccccc3Cl)nc3ccccc23)c1	-27%	?	?	-20%	-8%	?	?	-15%	?	32%
CC1CCCCN1S(=O)(=O)c1cc2c3c(c1)CC(=O)N3CCC2 (configuration not stated)	/	/	/	-15%	-9%	/	/	/	/	/
O=C(Oc1c(Cl)cc(Cl)c2cccnc12)c1ccco1	?	?	?	6.3µM*	-2%	?	18µM*	?	?	24%
O=C(c1ccc([N+](=O)[O-])s1)N1CCc2ccccc2C1	-29%	-21%	?	?	-53%	-26%	23µM*	?	?	4%
O=C(Nc1cccc(Cl)c1)Nc1cc(S(=O)(=O)N2CCCCC2)ccc1Cl	?	26µM*	?	10µM*	2%	?	4.1µM*	?	4.6µM*	73%
COc1ccc(CNC(=O)CCc2nnc3n(C)c(=O)c4sccc4n23)cc1	-1%	/	i	7%	-22%	/	/	/	/	/
COc1ccccc1/C=C/c1onc(C)c1S(=O)(=O)N1CCC(C(=O)N2CCC(C)CC2)CC1	/	/	/	?	4%	/	/	/	/	/
CCOC(=O)C1=CC[C@@H](c2ccc([N+](=O)[O-])cc2)N(S(=O)(=O)c2ccc(C)cc2)[C@H]1c1ccccc1	13%	12%	i	-9%	-6%	13%	/	/	/	/
CN(CC(=O)Nc1cccc(F)c1)C(=O)c1cccc(S(=O)(=O)N2CC3(C)CC2CC(C)(C)C3)c1 (configuration not stated)	-1%	-22%	?	11µM*	-21%	-13%	16µM*	-29%	?	47%
CC(=O)c1cc2c(cc1NS(=O)(=O)c1ccccc1)OCO2	-1%	2%	i	0%	-27%	?	/	/	/	/
CC(C)Oc1ccc(CNC(=O)c2cnc3sc(N4CCCCC4)nn3c2=O)cc1	10%	/	i	-19%	-33%	/	/	/	/	/
O=C(NC(Nc1nc2ccc([N+](=O)[O-])cc2s1)(C(F)(F)F)C(F)(F)F)c1cccnc1	?	13µM*	?	3.2µM*	-31%	9.2µM*	4.1µM*	1.6µM*	5.8µM*	87%
CCc1noc(C)c1C(=O)Nc1nc(-c2ccc(Cl)cc2Cl)cs1	-34%	0%	?	11µM*	-5%	2%	15µM*	15µM*	?	46%
O=C(Nc1ccc(Cl)cc1)/C(=C/c1cccc(O)c1)c1nc2ccccc2s1	8.9µM*	4.1µM*	/	2.8µM*	-82%	4.6µM*	8.2µM*	13µM*	4.1µM*	-16%
COc1cc(OC)c(NC(=O)c2nn(-c3ccc(C)cc3)c(=O)c3c2c2ccccc2n3C)cc1Cl	5%	/	i	-7%	-1%	/	/	/	/	/
CC1=C(C(=O)c2ccccc2)C(c2ccc(O)cc2)NC(=S)N1 (configuration not stated)	/	5%	/	-24%	-17%	-2%	/	/	/	/
COc1cc(C2c3cc4c(cc3OC(NCCc3ccccc3)C2C)OCO4)cc(OC)c1OC (configuration not stated)	1%	1µM*	i	?	-10%	1µM*	?	-2%	16µM*	-10%
CCOc1ccc(/C=C/C(=O)Nc2ccc3nc(N(CC)CC)cc(C)c3c2)cc1OC	/	/	/	?	-56%	/	/	/	/	/
COc1ccc(CCn2c(C)cc(C(=O)CSc3nc(N)cc(=O)[nH]3)c2C)cc1	?	-24%	i	-11%	-32%	?	/	/	/	/
CCC(=O)N1CCc2cc(S(=O)(=O)NC(CC(C)C)C(=O)Nc3ccc(CC)cc3)ccc21 (configuration not stated)	50%	/	i	53%	-39%	/	/	/	/	/
Cc1cccc(-c2ccc3[nH]c4c(c3c2)CCN2C[C@@H]([C@H](C)O)[C@@H](N(C)C(=O)NC3CCCCC3)C[C@@H]42)c1	-12%	?	?	?	-37%	?	/	/	/	/
Cc1ccccc1-n1nc(CO)c(C(=O)NCCc2ccccc2)n1	/	/	/	0%	-16%	/	/	/	/	/
Cc1ccc(NC(=O)c2ccc([N+](=O)[O-])s2)cc1S(=O)(=O)N1CCOCC1	?	21µM*	i	7.1µM*	-158%	?	6.5µM*	?	?	26%
CCOC(=O)c1ccc(OC(=O)c2cn(-c3cccc(OC)c3)c(=O)c3ccccc23)cc1	/	/	/	39%	0%	/	/	/	/	/
CCOC(=O)N1CCc2c(sc(NCc3ccc(N(C)C)cc3)c2C(=O)Nc2ccccc2OCC)C1	-15%	/	i	-27%	-21%	/	/	/	/	/
COc1cc(/C=N/Nc2nc3ccccc3s2)cc([N+](=O)[O-])c1O	/	5%	i	-19%	-23%	-7%	/	/	/	/
Cc1ccc2oc(C(=O)Nc3ccc(S(=O)(=O)Nc4ncccn4)cc3)cc(=O)c2c1	3%	/	i	-4%	7%	/	/	/	/	/

Assay outcomes from PubChem BioAssay.
